Measured values: PubChem BioAssay (NCATS)
Inconclusive results are not listed. The source made the active and inactive calls. Calls follow the shape of the dose curve; as a rule, active = well fitted inhibition curve with a large enough effect; inconclusive = small, poorly fitted or top-dose-only effect; inactive = flat fitted curve, though single readings scatter.

Columns and labels:
Assay in all cases: qHTS profiling for inhibitors of Plasmodium falciparum proliferation (AID 504749); also: nearly all actives have a fitted effect of over 60% in size
Details in all cases: P. falciparum in erythrocytes, SYBR Green DNA, 72 h; series mostly up to 28.7 µM
AS120 = test system: AS120
In short: (§1)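 P. falciparum-infected erythrocytes (0.3% parasitemia, 2.5% hematocrit final) were exposed to compounds for 72 h at 37 C in 5% CO2, then lysed with SYBR Green buffer overnight at room temperature; parasite DNA fluorescence was normalized to artemisinin and DMSO controls.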

ATS189 = test system: ATS189
In short: as §1

ATS95 = test system: ATS95
In short: as §1

C2A = test system: C2A
In short: as §1

CP185 = test system: CP185
In short: as §1

CP191 = test system: CP191
In short: as §1

CP192 = test system: CP192
In short: as §1

CP194 = test system: CP194
In short: as §1

CP201 = test system: CP201
In short: as §1

CP203 = test system: CP203
In short: as §1

CP211 = test system: CP211
In short: as §1

CP215 = test system: CP215
In short: as §1

CP217 = test system: CP217
In short: as §1

CP237 = test system: CP237
In short: as §1

CP238 = test system: CP238
In short: as §1

CP247 = test system: CP247
In short: as §1

CP250 = test system: CP250
In short: as §1

CP252 = test system: CP252
In short: as §1

Measured: Potency

CN(C)[C@H]1C(=O)C(C(=O)NCN2CCCC2)=C(O)[C@]2(O)C(=O)C3=C(O)c4c(O)cccc4[C@](C)(O)[C@H]3C[C@H]12
inactive: AS120 | ATS189 | ATS95 | C2A | CP185 | CP191 | CP192 | CP194 | CP201 | CP203 | CP211 | CP215 | CP217 | CP237 | CP238 | CP247 | CP250 | CP252
